Consider 15 compounds from PubChem BioAssay.

Structures are written as SMILES. Calls of active or inactive are those of the source.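 How the source made its calls, unless noted: active means compounds lowering colon cancer cell viability after pretreatment blocking the GSK3B kinase; inactive means the rest.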

The nature of assay [1]: Wnt pathway potentiators raising nuclear beta-catenin – imaging, WNT3A-conditioned medium, mouse C2C12, NPC library, primary screen (AID 1117326; in the data active means nuclear beta-catenin stimulation mostly above about 4.2%, no sharp cut-off; inactive means mostly below about 10%; further: reference of the scale not given here). The settings on record: stronger effect = higher value.
Assay [2] can be described thus: stimulators of insulin release from INS-1E, primary screen, cell-based, 5 mM glucose, NPC library (AID 1117329;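 active means compound raises insulin release from rat beta cells at 5 mM glucose, no numeric limit stated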; further: reference of the scale not given here). The note with it: rat INS-1E insulin secretion, at 10 µM, stronger effect = higher value.
Assay [3] in a line: growth inhibition of GSK3B-pretreated HCT116 cells – cell-based, CellTiter-Glo, 0.2 to 20 µM (AID 1117336). The settings on record: HCT116 viability after GSK3B inhibitor, at 20 µM, stronger effect = higher value.
A short description of assay [4]: inhibition of endothelial tube formation, primary screen, imaging, VEGF stimulated, CD31 staining, tube area, NPC library (AID 1117340;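 active means compound that reduces growth-factor-driven endothelial tube area in a mixed cell culture, no cutoff stated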). The note with it: VEGF-stimulated ADSC/ECFC co-culture, at 10 µM, stronger effect = higher value.
Assay [5] can be described thus: GLP1 release stimulators, primary, NCI-H716, NPC library (AID 1117341;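 active means compound raises GLP1 secretion from the human gut endocrine cells, with no numeric limit stated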; further: reference of the scale not given here). The settings on record: NCI-H716 cells, at 10 µM, stronger effect = higher value.
A short description of assay [6]: HCT116 colon cancer cell growth inhibition, primary screen, CellTiter-Glo luminescence, NPC library (AID 1117342;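 active means compounds that lower survival of HCT116 colon cancer cells in the luminescence readout, no numeric limit stated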). The settings on record: at 20 µM (top of the series). (ATP-based viability assays read luminescence as a measure of living cells.)
Assay [7] in a line: reduced SW480 viability measured with CellTiter-Glo, NPC library, primary (AID 1117343;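 active means compounds that lower viability of the colon cancer cells in the luminescence readout, with no numeric limit stated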). The settings on record: CellTiter-Glo luminescence; at 20 µM (top of the series).
A short description of assay [8]: NPC library primary testing for decreased DLD-1 cell viability via CellTiter-Glo (AID 1117346;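 active means compounds that lower survival of DLD-1 colon cancer cells in the luminescence readout, no cutoff given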). The note with it: DLD-1 viability, CellTiter-Glo luminescence; at 20 µM (top of the series).

For the compound `NCC(=O)O`, the nuclear beta-catenin stimulation is 2.3% (inactive) in assay [1] (at 10 µM) and 4% in assay [1] (stimulation, at 2 µM). Further, the insulin secretion stimulation in assay [2] was -2.4% (inactive). The viability decrease in assay [3] is 1.6% (inactive). In addition, in assay [4], the tube area decrease was -10.9% (inactive). Further, the GLP1 secretion stimulation in assay [5] is 1.3% (inactive). In assay [6], the inhibition of viability was -28% (inactive). Besides, the viability decrease (inhibition) was -6.3% (inactive) in assay [7] and 7.4% (inactive) in assay [8].
For `CCCOC(=O)c1cc(O)c(O)c(O)c1`, the nuclear beta-catenin stimulation was 4.2% (inactive) in assay [1] (at 10 µM) and 1.9% in assay [1] (stimulation, at 2 µM). Besides, the insulin secretion stimulation in assay [2] is -1.6% (inactive). For the same compound, in assay [3], the viability decrease was 43.1% (inactive). Besides, the tube area decrease in assay [4] was 71.3% (active). Further, in assay [5], the GLP1 secretion stimulation is -2.1% (inactive). For the same compound, the inhibition of viability in assay [6] is 35.1% (inactive). For the same compound, the viability decrease (inhibition) was 78.3% (active) in assay [7] and 58.4% (active) in assay [8].
Regarding `O=C1C(c2[nH]c3ccc(S(=O)(=O)O)cc3c2O)=Nc2ccc(S(=O)(=O)O)cc21`, the nuclear beta-catenin stimulation in assay [1] (at 10 µM) was -1.7% (inactive); in assay [1] (stimulation, at 2 µM) it was -0.3%. Moreover, the insulin secretion stimulation in assay [2] was 5.5% (inactive). Also, in assay [3], the viability decrease was 23.1% (inactive). For the same compound, the tube area decrease in assay [4] is -3.9% (inactive). In addition, the GLP1 secretion stimulation in assay [5] was 3% (inactive). Besides, the inhibition of viability in assay [6] was 11.5% (inactive). Further, the viability decrease (inhibition) is 13.9% (inactive) in assay [7] and 7% (inactive) in assay [8].
Turning to `NS(=O)(=O)c1cc(C(=O)NN2C[C@H]3[C@H]4CCC(C4)[C@H]3C2)ccc1Cl`, the nuclear beta-catenin stimulation was -1.3% (inactive) in assay [1] (at 10 µM) and 2.2% in assay [1] (stimulation, at 2 µM). The insulin secretion stimulation in assay [2] was -3.6% (inactive). Also, the viability decrease in assay [3] is -4.2% (inactive). Moreover, in assay [4], the tube area decrease is -14.3% (inactive). Moreover, in assay [5], the GLP1 secretion stimulation is -0.6% (inactive). Moreover, the inhibition of viability in assay [6] is 10.3% (inactive). Further, the figures for the viability decrease (inhibition) in assay [7] and in assay [8] were -2.9% (inactive) and -6.4% (inactive), respectively.
On to `CC(=O)N1CCN(c2ccc(O)cc2)CC1`, for which the nuclear beta-catenin stimulation in assay [1] (at 10 µM) was 1.7% (inactive); in assay [1] (stimulation, at 2 µM) it was -1.5%. Further, in assay [2], the insulin secretion stimulation was -0.1% (inactive). In addition, the viability decrease in assay [3] was 73.5% (active). Moreover, the tube area decrease in assay [4] was -25.3% (inactive). Further, the GLP1 secretion stimulation in assay [5] is 3.8% (inactive). Further, in assay [6], the inhibition of viability was 38.5% (inactive). Besides, the viability decrease (inhibition) is 101% (active) in assay [7] and 34.4% (inactive) in assay [8].
Take `O=C(O)CCC(=O)C(=O)O`: the nuclear beta-catenin stimulation in assay [1] (at 10 µM) is -1.7% (inactive); in assay [1] (stimulation, at 2 µM) it was -0.1%. Also, the insulin secretion stimulation in assay [2] was -2.2% (inactive). The viability decrease in assay [3] was 0.1% (inactive). In addition, the tube area decrease in assay [4] is -17.8% (inactive). Besides, in assay [5], the GLP1 secretion stimulation was -1.6% (inactive). The inhibition of viability in assay [6] was -1.4% (inactive). Also, the values for the viability decrease (inhibition) in assay [7] and in assay [8] were 2.9% (inactive) and -7.5% (inactive), respectively.
Regarding `O=C(O)c1ccccc1-c1ccc(C(F)(F)F)cc1`, the nuclear beta-catenin stimulation was 2.2% (inactive) in assay [1] (at 10 µM) and 0.7% in assay [1] (stimulation, at 2 µM). Moreover, the insulin secretion stimulation in assay [2] is -0.1% (inactive). For the same compound, the viability decrease in assay [3] was -52.5% (inactive). The tube area decrease in assay [4] is 21.5% (inactive). The GLP1 secretion stimulation in assay [5] was 5.5% (inactive). Also, the inhibition of viability in assay [6] was -0.77% (inactive). Moreover, the values for the viability decrease (inhibition) in assay [7] and in assay [8] were 31.1% (inactive) and -11.8% (inactive), respectively.
On to `CC(C)(Oc1ccc(Cl)cc1)C(=O)OCCCOC(=O)C(C)(C)Oc1ccc(Cl)cc1`, for which the nuclear beta-catenin stimulation in assay [1] (at 10 µM) is 0.7% (inactive); in assay [1] (stimulation, at 2 µM) it was 2.2%. For the same compound, the insulin secretion stimulation in assay [2] was 0.5% (inactive). Moreover, in assay [3], the viability decrease is 11% (inactive). Moreover, the tube area decrease in assay [4] is 2.3% (inactive). In assay [5], the GLP1 secretion stimulation is -0.1% (inactive). Moreover, the inhibition of viability in assay [6] was 5.6% (inactive). The figures for the viability decrease (inhibition) in assay [7] and in assay [8] were 8.9% (inactive) and 4% (inactive), respectively.
As for `CON=C(C(=O)N[C@@H]1C(=O)N2C(C(=O)O)=C(C[N+]3(C)CCCC3)CS[C@H]12)c1csc(N)n1`, the nuclear beta-catenin stimulation in assay [1] (at 10 µM) was -2.1% (inactive); in assay [1] (stimulation, at 2 µM), 0.2%. Besides, the insulin secretion stimulation in assay [2] was 3.1% (inactive). In addition, in assay [3], the viability decrease was 4.1% (inactive). Besides, in assay [4], the tube area decrease is 2.5% (inactive). The GLP1 secretion stimulation in assay [5] was -0.7% (inactive). Also, the inhibition of viability in assay [6] is -21.3% (inactive). For the same compound, the figures for the viability decrease (inhibition) in assay [7] and in assay [8] were -14.4% (inactive) and -9.8% (inactive), respectively.
With `Cc1ccc(C(=O)Oc2ccc(C(O)CNC(C)(C)C)cc2OC(=O)c2ccc(C)cc2)cc1` (stereo not given), the nuclear beta-catenin stimulation in assay [1] (at 10 µM) is 31.3% (inactive); in assay [1] (stimulation, at 2 µM) it was 1.1%. Moreover, the insulin secretion stimulation in assay [2] was 4.5% (inactive). Further, in assay [3], the viability decrease is 79.2% (active). Also, in assay [4], the tube area decrease was 107% (active). The GLP1 secretion stimulation in assay [5] is -1.5% (inactive). Further, in assay [6], the inhibition of viability was 75.9% (active). Also, the viability decrease (inhibition) in assay [7] is 137% (active); in assay [8] it was 102% (active).
For the compound `COc1ccccc1N1CCN(CC(O)COc2cc(OC)c(OC)c(OC)c2)CC1` (stereo not given), the nuclear beta-catenin stimulation was 0.2% (inactive) in assay [1] (at 10 µM) and 0.4% in assay [1] (stimulation, at 2 µM). Further, in assay [2], the insulin secretion stimulation was 1.5% (inactive). Besides, the viability decrease in assay [3] was 16.1% (inactive). Also, the tube area decrease in assay [4] is 56.8% (active). Besides, the GLP1 secretion stimulation in assay [5] is 4.5% (inactive). The inhibition of viability in assay [6] was 20.9% (inactive). Further, the viability decrease (inhibition) was -2.1% (inactive) in assay [7] and 8.5% (inactive) in assay [8].
With `C[C@H]1NCc2cc(-c3ccc4c(=O)c(C(=O)O)cn(C5CC5)c4c3OC(F)F)ccc21`, the nuclear beta-catenin stimulation in assay [1] (at 10 µM) is 4.5% (inactive); in assay [1] (stimulation, at 2 µM), 1.3%. In addition, in assay [2], the insulin secretion stimulation is 0.3% (inactive). For the same compound, the viability decrease in assay [3] is 2.4% (inactive). The tube area decrease in assay [4] is 9.5% (inactive). Besides, the GLP1 secretion stimulation in assay [5] was -0.7% (inactive). Moreover, the inhibition of viability in assay [6] was 20.1% (inactive). For the same compound, the viability decrease (inhibition) in assay [7] was -3.4% (inactive); in assay [8] it was 2.9% (inactive).
Consider `OC[C@]1(O)OC[C@@H](O)[C@H](O)[C@@H]1O`, for which the nuclear beta-catenin stimulation in assay [1] (at 10 µM) was 3.7% (inactive); in assay [1] (stimulation, at 2 µM) it was 0.4%. Further, in assay [2], the insulin secretion stimulation is -1.9% (inactive). The viability decrease in assay [3] is -2.95% (inactive). The tube area decrease in assay [4] was 7.1% (inactive). Besides, the GLP1 secretion stimulation in assay [5] is -6% (inactive). In addition, the inhibition of viability in assay [6] was -4.9% (inactive). Besides, the figures for the viability decrease (inhibition) in assay [7] and in assay [8] were 92.3% (active) and 9.6% (inactive), respectively.
In the case of `N#C[C@H]1C[C@H]2C[C@@H]2N1C(=O)[C@@H](N)C12CC3CC(CC(O)(C3)C1)C2`, the nuclear beta-catenin stimulation is 0.4% (inactive) in assay [1] (at 10 µM) and 1.1% in assay [1] (stimulation, at 2 µM). The insulin secretion stimulation in assay [2] is -2% (inactive). For the same compound, in assay [3], the viability decrease was -4.75% (inactive). Also, in assay [4], the tube area decrease is 2.7% (inactive). Further, the GLP1 secretion stimulation in assay [5] is 1.4% (inactive). The inhibition of viability in assay [6] is -5.3% (inactive). Also, the viability decrease (inhibition) is 9.8% (inactive) in assay [7] and 6.25% (inactive) in assay [8].
On to `O=C(O)c1cc(=O)c2c3nc4ccccc4oc-3cc(=O)c2[nH]1`, for which the nuclear beta-catenin stimulation in assay [1] (at 10 µM) was -0.4% (inactive); in assay [1] (stimulation, at 2 µM), -0.7%. For the same compound, the insulin secretion stimulation in assay [2] was -0.1% (inactive). Besides, the viability decrease in assay [3] is 10.4% (inactive). The tube area decrease in assay [4] was 16.6% (inactive). For the same compound, the GLP1 secretion stimulation in assay [5] is -7.4% (inactive). In addition, the inhibition of viability in assay [6] is -31.1% (inactive). For the same compound, the viability decrease (inhibition) in assay [7] was 17.8% (inactive); in assay [8] it was -15.6% (inactive).
